Laboratory results reported in article PMC7862700, “An all-to-all approach to the identification of sequence-specific readers for epigenetic DNA modifications on cytosine”.

What was measured:
Assay in all cases: DAPPL (digital affinity profiling via proximity ligation, sequencing); 10 mM Tris-HCl pH 7.5, 50 mM NaCl, 1 mM DTT, 4% glycerol, room temperature, 30 min; GST-TFs on glutathione beads, 16-mer random dsDNA library, 0.1% formaldehyde crosslink after washing; high values mean tight binding
Conditions in all cases: protein: recombinant; tags: N-terminal GST; dsDNA, one strand shown
[1] = biological target: T1, ERF (Homo sapiens, UniProt P50548 1-548)
T1 sequence: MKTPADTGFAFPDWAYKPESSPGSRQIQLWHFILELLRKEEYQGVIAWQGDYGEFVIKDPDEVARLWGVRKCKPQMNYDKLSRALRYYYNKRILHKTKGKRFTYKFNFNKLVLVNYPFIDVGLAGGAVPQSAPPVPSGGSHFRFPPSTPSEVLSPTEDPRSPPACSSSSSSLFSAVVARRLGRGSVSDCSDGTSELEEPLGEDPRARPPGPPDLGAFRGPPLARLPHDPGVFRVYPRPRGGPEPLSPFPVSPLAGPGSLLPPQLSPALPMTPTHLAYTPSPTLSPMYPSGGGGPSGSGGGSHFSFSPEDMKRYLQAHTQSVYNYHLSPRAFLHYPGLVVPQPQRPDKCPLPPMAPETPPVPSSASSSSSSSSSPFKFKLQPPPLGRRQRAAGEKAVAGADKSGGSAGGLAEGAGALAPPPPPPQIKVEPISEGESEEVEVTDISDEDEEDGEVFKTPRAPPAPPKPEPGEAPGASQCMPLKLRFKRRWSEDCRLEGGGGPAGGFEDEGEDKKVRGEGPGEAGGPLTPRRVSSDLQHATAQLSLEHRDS
How it was run: (§1)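 Sequencing on an Illumina NextSeq500 followed washing, crosslinking with 0.1% formaldehyde, proximity ligation (BsaI/T4 ligase, 1 h, 37 °C) and PCR amplification of pools that had been incubated for 30 min at room temperature with 200 nmole of a random double-stranded 16-mer DNA library in Tris/NaCl/DTT/glycerol buffer. Each pool held DNA-barcoded human transcription factors, expressed in yeast as GST fusions and captured on glutathione beads, plus a tag-only sample. Binding signal is a hexamer's read frequency for a factor divided by its frequency in the tag-only sample.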

[2] = biological target: T2, ETV3L (Homo sapiens, UniProt Q6ZN32 1-361)
T2 sequence: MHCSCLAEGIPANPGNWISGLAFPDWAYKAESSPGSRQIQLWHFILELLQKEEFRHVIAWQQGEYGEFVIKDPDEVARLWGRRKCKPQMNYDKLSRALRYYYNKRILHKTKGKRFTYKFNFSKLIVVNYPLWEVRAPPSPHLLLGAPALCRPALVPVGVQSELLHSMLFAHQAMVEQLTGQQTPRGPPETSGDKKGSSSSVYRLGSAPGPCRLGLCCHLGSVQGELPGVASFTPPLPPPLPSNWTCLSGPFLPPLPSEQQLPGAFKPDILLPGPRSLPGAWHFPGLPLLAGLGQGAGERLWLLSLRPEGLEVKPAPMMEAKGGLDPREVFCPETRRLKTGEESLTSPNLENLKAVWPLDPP
How it was run: as §1

[3] = biological target: T3, ETS2 (Homo sapiens, UniProt P15036 1-469)
T3 sequence: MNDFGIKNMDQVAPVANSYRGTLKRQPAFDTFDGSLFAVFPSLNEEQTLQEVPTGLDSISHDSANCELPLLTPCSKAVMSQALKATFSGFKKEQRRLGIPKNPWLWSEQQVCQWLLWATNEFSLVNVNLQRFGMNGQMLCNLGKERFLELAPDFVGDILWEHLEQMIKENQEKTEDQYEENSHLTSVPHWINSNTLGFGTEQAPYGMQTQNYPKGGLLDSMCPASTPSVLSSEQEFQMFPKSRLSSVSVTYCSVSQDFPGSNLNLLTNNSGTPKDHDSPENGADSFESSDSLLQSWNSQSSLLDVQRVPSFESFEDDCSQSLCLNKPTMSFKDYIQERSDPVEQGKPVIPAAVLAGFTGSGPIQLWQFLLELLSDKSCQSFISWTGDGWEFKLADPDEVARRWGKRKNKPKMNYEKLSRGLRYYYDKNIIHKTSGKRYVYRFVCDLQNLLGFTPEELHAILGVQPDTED
How it was run: as §1

[4] = biological target: T4, SPDEF (Homo sapiens, UniProt O95238 1-335)
T4 sequence: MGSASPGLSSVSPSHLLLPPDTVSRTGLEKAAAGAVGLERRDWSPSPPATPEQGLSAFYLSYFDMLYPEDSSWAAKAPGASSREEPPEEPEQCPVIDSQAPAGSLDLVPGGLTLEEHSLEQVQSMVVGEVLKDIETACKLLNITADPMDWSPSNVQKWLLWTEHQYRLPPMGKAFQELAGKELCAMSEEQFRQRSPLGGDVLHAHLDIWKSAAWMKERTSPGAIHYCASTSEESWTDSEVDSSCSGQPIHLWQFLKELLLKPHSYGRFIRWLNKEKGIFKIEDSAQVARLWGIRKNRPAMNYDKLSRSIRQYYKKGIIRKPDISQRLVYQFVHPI
How it was run: as §1

[5] = biological target: T5, ETV7 (Homo sapiens, UniProt Q9Y603 1-341)
T5 sequence: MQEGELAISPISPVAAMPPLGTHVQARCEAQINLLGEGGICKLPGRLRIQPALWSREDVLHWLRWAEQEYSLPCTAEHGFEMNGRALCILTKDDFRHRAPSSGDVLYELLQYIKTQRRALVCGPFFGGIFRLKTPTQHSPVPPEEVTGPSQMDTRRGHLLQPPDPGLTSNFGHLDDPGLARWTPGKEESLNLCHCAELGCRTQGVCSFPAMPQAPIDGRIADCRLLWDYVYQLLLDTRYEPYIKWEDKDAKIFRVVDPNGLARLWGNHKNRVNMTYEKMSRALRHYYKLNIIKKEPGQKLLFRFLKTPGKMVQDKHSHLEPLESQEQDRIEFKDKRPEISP
How it was run: as §1

[6] = biological target: T6, ELF5 (Homo sapiens, UniProt Q9UKW6-2 1-255)
T6 sequence: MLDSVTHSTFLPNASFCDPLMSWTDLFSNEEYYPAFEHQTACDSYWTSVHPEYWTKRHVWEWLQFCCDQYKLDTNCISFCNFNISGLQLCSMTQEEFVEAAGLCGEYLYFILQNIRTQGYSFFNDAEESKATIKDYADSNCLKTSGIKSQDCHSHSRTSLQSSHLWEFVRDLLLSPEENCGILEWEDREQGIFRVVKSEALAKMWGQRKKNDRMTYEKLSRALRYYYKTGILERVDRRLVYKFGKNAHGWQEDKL
How it was run: as §1

[7] = biological target: T7, ETV3 (Homo sapiens, UniProt P41162-2 1-143)
T7 sequence: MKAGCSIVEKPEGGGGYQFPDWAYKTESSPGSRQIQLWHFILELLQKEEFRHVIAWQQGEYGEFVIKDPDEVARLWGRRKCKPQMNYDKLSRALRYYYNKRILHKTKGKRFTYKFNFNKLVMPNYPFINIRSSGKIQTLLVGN
How it was run: as §1

[8] = biological target: ETV6 (Homo sapiens, UniProt P41212 1-452)
Chain of ETV6 (P41212 whole entry): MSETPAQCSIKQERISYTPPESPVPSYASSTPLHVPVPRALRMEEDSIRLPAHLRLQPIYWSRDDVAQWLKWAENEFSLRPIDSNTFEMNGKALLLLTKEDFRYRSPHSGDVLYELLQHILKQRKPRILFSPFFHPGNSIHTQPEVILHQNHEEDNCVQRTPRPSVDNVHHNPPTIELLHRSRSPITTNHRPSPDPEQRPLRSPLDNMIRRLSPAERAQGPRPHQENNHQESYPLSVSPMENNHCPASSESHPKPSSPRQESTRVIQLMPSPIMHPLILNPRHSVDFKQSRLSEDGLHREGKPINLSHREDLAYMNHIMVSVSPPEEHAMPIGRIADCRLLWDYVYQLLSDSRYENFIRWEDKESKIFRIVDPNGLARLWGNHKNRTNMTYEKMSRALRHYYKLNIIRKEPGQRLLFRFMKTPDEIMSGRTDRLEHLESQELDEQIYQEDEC
How it was run: as §1

Sequence	binding signal [1]	binding signal [2]	binding signal [3]	binding signal [4]	binding signal [5]	binding signal [6]	binding signal [7]	binding signal [8]
TCCTTA	1.43 fold enrichment (6-mer frequency, TF over GST control)	1.7 fold enrichment (6-mer frequency, TF over GST control)	1.6 fold enrichment (6-mer frequency, TF over GST control)	1.75 fold enrichment (6-mer frequency, TF over GST control)	1.59 fold enrichment (6-mer frequency, TF over GST control)	2.6 fold enrichment (6-mer frequency, TF over GST control)	1.74 fold enrichment (6-mer frequency, TF over GST control)	1.63 fold enrichment (6-mer frequency, TF over GST control)
CAAACT	1.23 fold enrichment (6-mer frequency, TF over GST control)	1.14 fold enrichment (6-mer frequency, TF over GST control)	1.21 fold enrichment (6-mer frequency, TF over GST control)	1.16 fold enrichment (6-mer frequency, TF over GST control)	1.15 fold enrichment (6-mer frequency, TF over GST control)	1.18 fold enrichment (6-mer frequency, TF over GST control)	1.13 fold enrichment (6-mer frequency, TF over GST control)	1.21 fold enrichment (6-mer frequency, TF over GST control)
ACCGCT	1.21 fold enrichment (6-mer frequency, TF over GST control)	1.12 fold enrichment (6-mer frequency, TF over GST control)	1.1 fold enrichment (6-mer frequency, TF over GST control)	1.06 fold enrichment (6-mer frequency, TF over GST control)	1.13 fold enrichment (6-mer frequency, TF over GST control)	1.05 fold enrichment (6-mer frequency, TF over GST control)	1.04 fold enrichment (6-mer frequency, TF over GST control)	1.15 fold enrichment (6-mer frequency, TF over GST control)
GGAACT	1.48 fold enrichment (6-mer frequency, TF over GST control)	1.71 fold enrichment (6-mer frequency, TF over GST control)	1.88 fold enrichment (6-mer frequency, TF over GST control)	1.94 fold enrichment (6-mer frequency, TF over GST control)	1.56 fold enrichment (6-mer frequency, TF over GST control)	2.25 fold enrichment (6-mer frequency, TF over GST control)	1.93 fold enrichment (6-mer frequency, TF over GST control)	1.84 fold enrichment (6-mer frequency, TF over GST control)
ACCTCA	1.23 fold enrichment (6-mer frequency, TF over GST control)	1.29 fold enrichment (6-mer frequency, TF over GST control)	1.21 fold enrichment (6-mer frequency, TF over GST control)	1.09 fold enrichment (6-mer frequency, TF over GST control)	1.04 fold enrichment (6-mer frequency, TF over GST control)	1.11 fold enrichment (6-mer frequency, TF over GST control)	1.18 fold enrichment (6-mer frequency, TF over GST control)	1.17 fold enrichment (6-mer frequency, TF over GST control)
GCCTCC	1.39 fold enrichment (6-mer frequency, TF over GST control)	1.27 fold enrichment (6-mer frequency, TF over GST control)	1.27 fold enrichment (6-mer frequency, TF over GST control)	1.3 fold enrichment (6-mer frequency, TF over GST control)	1.29 fold enrichment (6-mer frequency, TF over GST control)	1.29 fold enrichment (6-mer frequency, TF over GST control)	1.24 fold enrichment (6-mer frequency, TF over GST control)	1.16 fold enrichment (6-mer frequency, TF over GST control)
ATTGCC	1.15 fold enrichment (6-mer frequency, TF over GST control)	1.34 fold enrichment (6-mer frequency, TF over GST control)	1.25 fold enrichment (6-mer frequency, TF over GST control)	1.18 fold enrichment (6-mer frequency, TF over GST control)	1.22 fold enrichment (6-mer frequency, TF over GST control)	1.22 fold enrichment (6-mer frequency, TF over GST control)	1.31 fold enrichment (6-mer frequency, TF over GST control)	1.26 fold enrichment (6-mer frequency, TF over GST control)
CCCTTT	1.42 fold enrichment (6-mer frequency, TF over GST control)	1.51 fold enrichment (6-mer frequency, TF over GST control)	1.37 fold enrichment (6-mer frequency, TF over GST control)	1.51 fold enrichment (6-mer frequency, TF over GST control)	1.34 fold enrichment (6-mer frequency, TF over GST control)	1.52 fold enrichment (6-mer frequency, TF over GST control)	1.36 fold enrichment (6-mer frequency, TF over GST control)	1.4 fold enrichment (6-mer frequency, TF over GST control)
TAAATC	1.24 fold enrichment (6-mer frequency, TF over GST control)	1.29 fold enrichment (6-mer frequency, TF over GST control)	1.33 fold enrichment (6-mer frequency, TF over GST control)	1.33 fold enrichment (6-mer frequency, TF over GST control)	1.22 fold enrichment (6-mer frequency, TF over GST control)	1.15 fold enrichment (6-mer frequency, TF over GST control)	1.18 fold enrichment (6-mer frequency, TF over GST control)	1.29 fold enrichment (6-mer frequency, TF over GST control)
CGCCGC	1.2 fold enrichment (6-mer frequency, TF over GST control)	1.18 fold enrichment (6-mer frequency, TF over GST control)	1.2 fold enrichment (6-mer frequency, TF over GST control)	1.08 fold enrichment (6-mer frequency, TF over GST control)	1.11 fold enrichment (6-mer frequency, TF over GST control)	1.08 fold enrichment (6-mer frequency, TF over GST control)	1.09 fold enrichment (6-mer frequency, TF over GST control)	1.21 fold enrichment (6-mer frequency, TF over GST control)
AAAGAA	1.27 fold enrichment (6-mer frequency, TF over GST control)	1.19 fold enrichment (6-mer frequency, TF over GST control)	1.26 fold enrichment (6-mer frequency, TF over GST control)	1.18 fold enrichment (6-mer frequency, TF over GST control)	1.36 fold enrichment (6-mer frequency, TF over GST control)	1.23 fold enrichment (6-mer frequency, TF over GST control)	1.2 fold enrichment (6-mer frequency, TF over GST control)	1.3 fold enrichment (6-mer frequency, TF over GST control)
CGGCTA	1.07 fold enrichment (6-mer frequency, TF over GST control)	1.19 fold enrichment (6-mer frequency, TF over GST control)	1.07 fold enrichment (6-mer frequency, TF over GST control)	1.25 fold enrichment (6-mer frequency, TF over GST control)	1.26 fold enrichment (6-mer frequency, TF over GST control)	1.19 fold enrichment (6-mer frequency, TF over GST control)	1.12 fold enrichment (6-mer frequency, TF over GST control)	1.27 fold enrichment (6-mer frequency, TF over GST control)
CTATAA	1.29 fold enrichment (6-mer frequency, TF over GST control)	1.14 fold enrichment (6-mer frequency, TF over GST control)	1.28 fold enrichment (6-mer frequency, TF over GST control)	1.34 fold enrichment (6-mer frequency, TF over GST control)	1.22 fold enrichment (6-mer frequency, TF over GST control)	1.2 fold enrichment (6-mer frequency, TF over GST control)	1.14 fold enrichment (6-mer frequency, TF over GST control)	1.16 fold enrichment (6-mer frequency, TF over GST control)
CTTGTT	1.17 fold enrichment (6-mer frequency, TF over GST control)	1.17 fold enrichment (6-mer frequency, TF over GST control)	1.15 fold enrichment (6-mer frequency, TF over GST control)	1.05 fold enrichment (6-mer frequency, TF over GST control)	1.27 fold enrichment (6-mer frequency, TF over GST control)	1.27 fold enrichment (6-mer frequency, TF over GST control)	1.2 fold enrichment (6-mer frequency, TF over GST control)	1.12 fold enrichment (6-mer frequency, TF over GST control)
TCGTTC	1.36 fold enrichment (6-mer frequency, TF over GST control)	1.25 fold enrichment (6-mer frequency, TF over GST control)	1.2 fold enrichment (6-mer frequency, TF over GST control)	1.3 fold enrichment (6-mer frequency, TF over GST control)	1.15 fold enrichment (6-mer frequency, TF over GST control)	1.27 fold enrichment (6-mer frequency, TF over GST control)	1.26 fold enrichment (6-mer frequency, TF over GST control)	1.29 fold enrichment (6-mer frequency, TF over GST control)
